Source: paper PMC5892938, “SARNAclust: Semi-automatic detection of RNA protein binding motifs from immunoprecipitation data”
Whole data set: some 11,000 sequences, median “log2 fold change” near 0.00022, cut for the highest 2% near 0.34. The list shows a part of the results.

The sequences below were run against GST-SBP-SLBP (stem-loop binding protein) (Homo sapiens, UniProt Q14493 1-270) (assay: targeted RNA Bind-n-Seq; RBNS binding buffer: 25 mM Tris pH 7.5, 150 mM KCl, 3 mM MgCl2, 0.1% Tween, 0.5 mg/mL BSA, 1 mM DTT; 27 nM protein, 750 pM RNA pool; temperature not stated; high values mean tight binding). Conditions: protein: recombinant; tags: N-terminal GST and SBP (pGEX6P1-SBP); structured_RNA.
Summary of the method: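 The protein, carrying a GST-SBP tag, was produced in Rosetta(DE3) pLysS E. coli, purified on glutathione, and mixed at 27 nM with 750 pM of a designed RNA oligo pool made by T7 transcription in RBNS binding buffer. RNA that bound was reverse transcribed using a barcoded primer of 10 nucleotides, amplified by PCR and sequenced on a MiSeq with 200-cycle paired-end reads. FLASH joined the reads, HISAT2 aligned them, and they were collapsed by barcode before the binding signal was taken as the DEseq binary-logarithm fold change of read counts for each sequence.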
In the case of “GGUCACGUCUCAAUCAACUCUCUAGAGGGGGGGAAAACCCCUUUGCCCUCACACUCAACAGCUCGCAGUCAAG”, the binding signal is reported as 0.353 ± 0.4 log2 fold change.
“GGUCACGUCUCAAUCAACUCAAAAGAGGGGGGGAAAACCCCUUUACCCUCAUAUUCAACAGCUCGCAGUCAAG” gave a binding signal of 0.449 ± 0.451 log2 fold change.
“GGUCACGUCUCAAUCAACUCAAAAGAGGGGGGGAAAACCCCUUUACCCUCAUCUUCAACAGCUCGCAGUCAAG” gave a binding signal of 0.535 ± 0.407 log2 fold change.
With “GGUCACGUCUCAAUCAACUCCAAAGAGGGGGGGAAAACCCCUUUACCCUCAUCUUCAACAGCUCGCAGUCAAG” the binding signal was 0.443 ± 0.434 log2 fold change.
“GGUCACGUCUCAAUCAACUCUAUUUCCAGGGAAAUCCCUGGCUUAUUCAACAGCUCGCAGUCAAG” showed a binding signal of 0.488 ± 0.245 log2 fold change.
“GGUCACGUCUCAAUCAACUCUAUUUCCAGGGAAAUCCCUGGCUAACUCAACAGCUCGCAGUCAAG” gave a binding signal of 0.335 ± 0.258 log2 fold change.
“GGUCACGUCUCAAUCAACUCAAUCCCCAGGGAAAUCCCUGGCAUUCUCAACAGCUCGCAGUCAAG” showed a binding signal of 0.318 ± 0.264 log2 fold change.
For “GGUCACGUCUCAAUCAACUCAUCUCCCAGGGAAAUCCCUGGCUUAUUCAACAGCUCGCAGUCAAG”, the binding signal was 0.417 ± 0.302 log2 fold change.
Sequence “GGUCACGUCUCAAUCAACUCAUUCCCCAGGGAAAUCCCUGGCUUAUUCAACAGCUCGCAGUCAAG” has a binding signal of 0.349 ± 0.307 log2 fold change.
In the case of “GGUCACGUCUCAAUCAACUCCCAAAGGUUUUUUUAAGAGCCACCCAUCAACAGCUCGCAGUCAAG”, the binding signal is reported as 0.54 ± 0.157 log2 fold change.
“GGUCACGUCUCAAUCAACUCCCAAAGGUUUUUUUUAGAACCACCCAUCAACAGCUCGCAGUCAAG” gave a binding signal of 0.338 ± 0.169 log2 fold change.
“GGUCACGUCUCAAUCAACUCCCAAAGGUUUUUCUCAGAACCACCCAUCAACAGCUCGCAGUCAAG” was tested, and the binding signal was 0.402 ± 0.178 log2 fold change.
For “GGUCACGUCUCAAUCAACUCCCAAAGGUUUUUUUUAGAGCCACCCAUCAACAGCUCGCAGUCAAG”, the binding signal was 0.324 ± 0.158 log2 fold change.
Sequence “GGUCACGUCUCAAUCAACUCCCAAAGGCUUUUCUUAGAGCCACCCAUCAACAGCUCGCAGUCAAG” has a binding signal of 0.496 ± 0.164 log2 fold change.
With “GGUCACGUCUCAAUCAACUCAAUCCCAGGAGUUUCCUCCUGCUAACUCAACAGCUCGCAGUCAAG” the binding signal was 0.303 ± 0.231 log2 fold change.
Sequence “GGUCACGUCUCAAUCAACUCUAUCCCAGGAGUUUCCUCCUGCAUACUCAACAGCUCGCAGUCAAG” has a binding signal of 0.312 ± 0.201 log2 fold change.
With “GGUCACGUCUCAAUCAACUCAUCGUCAGGAGUUUACUCCUGCUAACUCAACAGCUCGCAGUCAAG” the binding signal was 0.304 ± 0.246 log2 fold change.
Sequence “GGUCACGUCUCAAUCAACUCAUCCCCAGGAGUUUACUCCUGUUUAGUCAACAGCUCGCAGUCAAG” has a binding signal of 0.458 ± 0.228 log2 fold change.
“GGUCACGUCUCAAUCAACUCUAUCCCAGGAGUUUACUCCUGUUUUCUCAACAGCUCGCAGUCAAG” showed a binding signal of 0.399 ± 0.223 log2 fold change.
With “GGUCACGUCUCAAUCAACUCUAGUCCAGGAGUUUUCUCCUGUUAAUUCAACAGCUCGCAGUCAAG” the binding signal was 0.331 ± 0.217 log2 fold change.
Sequence “GGUCACGUCUCAAUCAACUCAUCCUCAGGAGUUUCCUCCUGUUAAGUCAACAGCUCGCAGUCAAG” has a binding signal of 0.328 ± 0.204 log2 fold change.
“GGUCACGUCUCAAUCAACUCUUUCCCAGGAGUUUUCUCCUGUUAUGUCAACAGCUCGCAGUCAAG” showed a binding signal of 0.376 ± 0.182 log2 fold change.
“GGUCACGUCUCAAUCAACUCAUUCCCAGGAGUUUACUCCUGCUAACUCAACAGCUCGCAGUCAAG” was tested, and the binding signal was 0.364 ± 0.234 log2 fold change.
For “GGUCACGUCUCAAUCAACUCAAUCCCAGGAGUUUUCUCCUGUAAAGUCAACAGCUCGCAGUCAAG”, the binding signal was 0.317 ± 0.231 log2 fold change.
In the case of “GGUCACGUCUCAAUCAACUCAUCCUCAGGAGUUUACUCCUGCUUACUCAACAGCUCGCAGUCAAG”, the binding signal is reported as 0.315 ± 0.216 log2 fold change.
“GGUCACGUCUCAAUCAACUCAUCUUCAGGAGUUUACUCCUGCUUAGUCAACAGCUCGCAGUCAAG” gave a binding signal of 0.342 ± 0.198 log2 fold change.
“GGUCACGUCUCAAUCAACUCAGUCUCAGGAGUUUACUCCUGCUUAUUCAACAGCUCGCAGUCAAG” showed a binding signal of 0.314 ± 0.242 log2 fold change.
For “GGUCACGUCUCAAUCAACUCUUCGUCCAGGGAAAACCCUGGUUUUCUCAACAGCUCGCAGUCAAG”, the binding signal was 0.335 ± 0.277 log2 fold change.
“GGUCACGUCUCAAUCAACUCAAUCUCCAGGGAAACCCCUGGUAAACUCAACAGCUCGCAGUCAAG” was tested, and the binding signal was 0.353 ± 0.274 log2 fold change.
Work on “GGUCACGUCUCAAUCAACUCUUCCUCCAGGGAAACCCCUGGUUAACUCAACAGCUCGCAGUCAAG” yielded a binding signal of 0.443 ± 0.293 log2 fold change.
For “GGUCACGUCUCAAUCAACUCUUCGCCCAGGGAAACCCCUGGUAAUCUCAACAGCUCGCAGUCAAG”, the binding signal was 0.384 ± 0.343 log2 fold change.
“GGUCACGUCUCAAUCAACUCUUCGUCCAGGGAAACCCCUGGUUUUCUCAACAGCUCGCAGUCAAG” gave a binding signal of 0.36 ± 0.292 log2 fold change.
“GGUCACGUCUCAAUCAACUCUUCCUCCAGGGAAAACCCUGGUAAACUCAACAGCUCGCAGUCAAG” was tested, and the binding signal was 0.339 ± 0.267 log2 fold change.
“GGUCACGUCUCAAUCAACUCUACUUCCAGGGAAAACCCUGGCAAACUCAACAGCUCGCAGUCAAG” was tested, and the binding signal was 0.31 ± 0.258 log2 fold change.
Sequence “GGUCACGUCUCAAUCAACUCUUCUUCCAGGGAAAACCCUGGCAAACUCAACAGCUCGCAGUCAAG” has a binding signal of 0.378 ± 0.272 log2 fold change.
“GGUCACGUCUCAAUCAACUCAGUUUCCAGGGAAAUCCCUGGUUUAUUCAACAGCUCGCAGUCAAG” showed a binding signal of 0.33 ± 0.289 log2 fold change.
Work on “GGUCACGUCUCAAUCAACUCAGUCUCCAGGGAAACCCCUGGUUUAUUCAACAGCUCGCAGUCAAG” yielded a binding signal of 0.458 ± 0.335 log2 fold change.
Work on “GGUCACGUCUCAAUCAACUCAGUCCCCAGGGAAAACCCUGGUUUUUUCAACAGCUCGCAGUCAAG” yielded a binding signal of 0.518 ± 0.357 log2 fold change.
Sequence “GGUCACGUCUCAAUCAACUCUUCUUCCAGGGAAACCCCUGGUAAUCUCAACAGCUCGCAGUCAAG” has a binding signal of 0.352 ± 0.266 log2 fold change.
“GGUCACGUCUCAAUCAACUCAGUCCCCAGGGAAACCCCUGGUAUUUUCAACAGCUCGCAGUCAAG” gave a binding signal of 0.335 ± 0.368 log2 fold change.
